Activity calls are given as the source filed them.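 How the source made its calls: active means inhibition above 50%; inactive means the rest.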
Test: HepG2 cytotoxicity, primary screen, cytotoxicity control for P. falciparum antimalarial project, cell-based, ATP luminescence (AID 2303);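 further: 0% = DMSO wells and 100% = digitonin-killed cells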
Conditions: HepG2 viability, 24-48 h, at 10 µM, hits give high values
With O=C(Nc1ccc(-c2nc3ccccc3[nH]2)cc1)c1ccc(S(=O)(=O)N2CCc3ccccc32)cc1 the inhibition was 32% (inactive). With CCCCNCc1ccc(-c2nc(CN(Cc3ccc(Cl)c(Cl)c3)S(=O)(=O)c3ccc(NC(C)=O)cc3)cs2)cc1 the inhibition was 30% (inactive). With CCCCCCCN1CC[C@@H](CCCc2ccnc3ccc(OCC4CCCNC4)cc23)[C@@H](CC)C1 (stereo not given in full) the inhibition was 99% (active). For COc1ccc(NC(=O)NC2CCN(c3ccnc4cc(Cl)ccc34)C2)cc1 (stereo not given), the inhibition was 10% (inactive). With CCOc1ccc2c(NN=Cc3cc(OC)c(OC)cc3OC)cc(C)nc2c1 the inhibition was 24% (inactive). In the case of CCc1cc(NC2CCN(C)CC2)nc(Nc2ccc(C)cc2)n1, the inhibition is reported as 3% (inactive). In the case of O=C(CCC1CCCC1)N(Cc1ccc(-c2ccc(CNCCc3ccccc3)cc2)cc1)C1CCCNC1 (stereo not given), the inhibition is reported as 99% (active). With Cc1cc(C(=O)Nc2ccc3c(c2)CCN3C2CCN(Cc3cc(F)cc(F)c3F)C2)no1 (stereo not given) the inhibition was -5% (inactive). For CC(C)C(C(=O)Nc1ccc(S(=O)(=O)N(C)C)cc1)c1ccc(Cl)cc1 (stereo not given), the inhibition was 27% (inactive). With CCCC1N=C(N)N=C(N)N1c1ccc(OC)cc1 (stereo not given) the inhibition was -2% (inactive). With CSc1cccc(NC(=O)c2cc3ccccc3oc2=O)c1 the inhibition was -4% (inactive). For CCc1c[nH]c2c(N3CCCCS3(=O)=O)cc(C(=O)N[C@@H](Cc3ccccc3)[C@H](O)CNCc3cccc(OC)c3)cc12, the inhibition was 0% (inactive). In the case of CCn1c(-c2nonc2N)nc2c(C#CC(C)(C)O)ncc(OCCNCCc3ccc(OC)cc3)c21, the inhibition is reported as 4% (inactive). For O=C(CCc1nc2c(cnn2-c2ccccc2)c(=O)[nH]1)NC1CCSc2ccccc21 (stereo not given), the inhibition was 10% (inactive). For CCOC(=O)c1ccc(NC(=O)N(Cc2ccc(-c3cccc(CN4CCNCC4)c3)cc2)C2CCN(Cc3ccccc3)CC2)cc1, the inhibition was 19% (inactive). In the case of COc1ccc(O)c(C(=O)c2cc(C(=O)NCCc3ccccc3)c(=O)n(CCc3ccccc3)c2)c1, the inhibition is reported as 11% (inactive). With Cc1nn(CC(O)Cn2c3ccc(Br)cc3c3cc(Br)ccc32)c(C)c1Br (stereo not given) the inhibition was 4% (inactive). For NC1CCN(c2nc(NCCCc3ccc(O)cc3)nc(NCc3cccc4ccccc34)n2)CC1, the inhibition was 12% (inactive). For Cn1nccc1C(=O)NCCNCc1cccc(-c2ccc(-c3nc4ccccc4[nH]3)s2)c1, the inhibition was 22% (inactive). In the case of O=C(NC(Cc1ccccc1)C(=O)O)c1cc(=O)c2ccccc2o1 (stereo not given), the inhibition is reported as 53% (active). In the case of COc1cc(NC(=O)N2CCOC(CCN3CCC(c4ccccc4)CC3)(c3ccc(Cl)c(Cl)c3)C2)cc(OC)c1 (stereo not given), the inhibition is reported as 12% (inactive). With CN(C)CCOc1ccc2c(c1)CN(C)CC2c1ccccc1 (stereo not given) the inhibition was 15% (inactive). In the case of CC(Cl)=CCc1c(C)[nH]c2c(ccc3ccccc32)c1=O, the inhibition is reported as 24% (inactive). In the case of COc1ccc2ncc(F)c(CCN3CC[C@@H](CNCc4nc5c(cc4C)SCC(=O)N5)C3)c2n1, the inhibition is reported as 14% (inactive). With CC1(C)[C@H]2CC[C@@H](CNc3nc(NCC(=O)Nc4ccc5ccccc5c4)nc(N4CCC(N5CCCC5)CC4)n3)[C@@H]1C2 the inhibition was 6% (inactive). For CCNc1cc(C(=O)N[C@@H](Cc2cccc(F)c2)[C@H](O)CNC(C)CCCC(C)C)cc(N2CCCCS2(=O)=O)c1 (stereo not given in full), the inhibition was -3% (inactive). With C[C@@H]1CN(C(c2cccc(O)c2)c2cccc(C(=O)N(C)c3cccc(F)c3)c2)[C@@H](C)CN1C(c1cccc(O)c1)c1cccc(C(=O)N(C)c2cccc(F)c2)c1 (stereo not given in full) the inhibition was 0% (inactive). In the case of O=C(NCCCCCN1CCC(c2c[nH]c3ccccc23)C1)Nc1ccc(Cl)c(Cl)c1 (stereo not given), the inhibition is reported as 28% (inactive). With CC(Cc1ccc(OCCN2CCN(c3ccc(Cl)cc3)CC2)cc1)NCC(O)c1cccc(C(F)(F)F)c1 (stereo not given) the inhibition was 97% (active). In the case of COc1ccc2c(c1)ncn2-c1cc(OCc2ccncc2Br)c(C(N)=O)s1, the inhibition is reported as 14% (inactive). With CC(C)N1CCN(CCCCNc2c3ccccc3nc3ccccc23)CC1 the inhibition was 38% (inactive). With N#Cc1ccc2c(c1)CCN(CCC1CCC(NC(=O)c3cc4ccc(Br)cc4[nH]3)CC1)C2 (stereo not given) the inhibition was 12% (inactive). In the case of COc1ccccc1CNc1nc(Nc2ccccc2C)nc2ccccc12, the inhibition is reported as 24% (inactive). In the case of CNC(=O)NC1CCN(Cc2c(-c3cccs3)nc3ccccc3c2C(=O)N[C@@H](C)C2CCCCC2)CC1, the inhibition is reported as 5% (inactive). With N#Cc1cccc(NC(=O)Nc2ccc(-c3csc(-c4nc5ccccc5[nH]4)c3)cc2)c1 the inhibition was 63% (active). With COc1ccc2nccc(N3CCC(NCCNCc4ccc5c(n4)NC(=O)CO5)C3)c2n1 (stereo not given) the inhibition was 0% (inactive). In the case of Cn1c(NCc2cc(F)cc3c2OCOC3)nc2cc(Nc3ccnc(Nc4cccc(CS(C)(=O)=O)c4)n3)ccc21, the inhibition is reported as -14% (inactive). With CC(=O)c1c[nH]c(C(=O)Nc2ccc(-c3cn4ccccc4n3)cc2)c1 the inhibition was 20% (inactive). For C=C1N(C)c2cc([N+](=O)[O-])c(N)cc2C1(C)C, the inhibition was 22% (inactive). For CC(C)CCn1c(Sc2ccc(C#N)c([N+](=O)[O-])c2)nnc1-c1ccccc1Cl, the inhibition was 20% (inactive).

— PubChem BioAssay
